Results from PubChem BioAssay AID686978 (National Center for Advancing Translational Sciences (NCATS), 2013).
Among all 420,000 compounds or so, about 64,000 (15%) were called active. Roughly 27% stayed inconclusive and do not appear here. Not all results are given here. A number with no mark means an inactive call. Calls come from the whole dose curve; as a rule, active = well fitted inhibition curve with a large enough effect; inconclusive = small, poorly fitted or top-dose-only effect; inactive = flat fitted curve, though single readings scatter.

Assay: qHTS for Inhibitors of human tyrosyl-DNA phosphodiesterase 1 (TDP1): qHTS in cells in absence of CPT; note: nearly all actives have a fitted effect of over 55% in size
Settings: DT40 Tdp1-/- hTDP1 cells, no CPT, ATP luminescence, 48 h; activity change, negative = growth inhibition: at 46.2 µM (top of the series)
Description: Human tyrosyl-DNA phosphodiesterase 1 (TDP1) is a novel repair gene, and we propose to use it as a new target for anticancer drug development. TDP1 is not an essential protein, but under treatment with topoisomerase I poison (camptothecin: CPT), TDP1 works as a critical factor for cell survival. To directly identify novel TDP1 inhibitors active in a cellular environment, we have knocked-out the Tdp1 gene in chicken DT40 cells (Tdp1-/-) and generated a complemented counterpart cells that contains a stable transfection of the human TDP1 gene (Tdp1-/-;hTDP1 cells). For the primary screen, Tdp1-/-;hTDP1 cells will be exposed to small molecules in the presence or absence of CPT, and their growth kinetics will be evaluated after 48 hours by measuring ATP activity. […] The hit compounds will then be evaluated in the presence or absence of CPT using Tdp1-/- cells. […] In tertiary assays, biochemical gel-based assays will be used to assess whether the hit compounds specifically target TDP1.
To this end, we have screened this cell line against the MLSMR in two primary screens. In one screen we add CPT and in the other we screen in the absence of CPT; this AID represents the screen where CPT was absent.
NIH Chemical Genomics Center [NCGC]
NIH Molecular Libraries Probe Centers Network [MLPCN]
Assay Submitter (PI): Yves Pommier, NCI
DT40-hTDP1 cells without 20 nM Camptothecin (add 20 microL of DMSO in 1 L of cell culture medium) were dispensed at 400 cells/5microL/well in tissue culture treated 1536-well white wall/solid bottom assay plates (Greiner Bio-One North America, NC, U.S.A.) using a Multidrop Combi 8 channel dispenser (Thermo Fisher, Waltham, MA, USA). 23 nL compounds and controls were transferred using the pin tool (Kalypsys, San Diego, CA, USA) to the assay plates. The assay plates were then incubated at 37 masculineC for a minimum 48 hr. Three microL of Cell Titer Glo solution was added to the plates and incubated at RT in dark for 30 min. Luminescence was read using ViewLux (Perkin Elmer) with 1 sec exposure slow speed, high gain and 2x binning.
% is set by controls: 0 for no effect and ±100 for the full control effect; potency is the fitted concentration of half-maximal effect.

SMILES | activity change, negative = growth inhibition [%] | Potency
Cc1cc(C(=O)OCC(=O)Nc2nnc(C(C)C)s2)c2ccccc2n1 | -1.36 | 
COc1ccc(CCN2CC(C(=O)NCCN3CCNC3=O)CCC2=O)cc1 (configuration not stated) | 20.6 | 
Nc1cc2c(cc1Br)-c1ccc(F)cc1C2=O | -10.1 | 
Cc1cc(C(=O)NC2CCN(Cc3ccccc3)CC2)n[nH]1 | -5.37 | 
Nc1ncc(CN2CCCC(C(=O)Nc3ccc(-c4ccco4)cc3)C2)cn1 (configuration not stated) | 2.56 | 
Cc1ccc(-c2cn3c(n2)sc2cc(C(=O)NCc4cccs4)ccc23)c(C)c1 |  | 18.4 µM (active)
CCNc1c(NS(=O)(=O)c2ccc(C3CCCCC3)cc2)c(=O)oc2ccccc12 |  | 16.4 µM (active)
O=C(c1cccs1)N1CCN(C(=O)N2CCOCC2)CC1 | 5.43 | 
COc1ccc(NC(=O)CSc2nc(SC)ns2)c(OC)c1 | -27.9 | 
CCOC(=O)CNC(=O)/C(=C\c1ccc(F)cc1)NC(=O)c1ccccc1 | -0.762 | 
COc1cc(OC)cc(C(=O)NNC(=O)Cc2cccs2)c1 | -1.43 | 
CCOc1ccc(N(C(=O)c2snc(C(N)=O)c2N)C(C(=O)NCC2CCCO2)c2c[nH]c3ccccc23)cc1 (configuration not stated) |  | 3.66 µM (active)
CCC(C(=O)OCCN(CC)CC)c1ccccc1 (configuration not stated) | -14.4 | 
C=CCC1(C#N)C(=S)NC(C)=C(C(=O)OCC)C1c1ccccc1 (configuration not stated) |  | 29.1 µM (active)
Cc1ccc(Nc2nc(N)nc(CSc3nnc(C)s3)n2)cc1 | -20.7 | 
CCCCC(NC(=O)c1cccc(Br)c1)C(=O)O (configuration not stated) | 1.16 | 

SMILES | activity change, negative = growth inhibition [%] | Potency
Cc1ccc(-c2n[nH]c(=S)n2/N=C/c2cc3c(cc2[N+](=O)[O-])OCO3)cc1 | -9.24 | 
CCCNC(=O)CCC(=O)N1Cc2ccccc2Oc2ncccc21 | -4.93 | 
COc1cc(OC)c(C(=O)OCC(=O)N2CC(=O)Nc3ccccc32)cc1OC | 12.3 | 
CC(C)OCCCNC(=O)C1CC(=O)N(C2CCCCCCC2)C1 (configuration not stated) | -2.8 | 
COc1cccc(/C=C/C(=O)OCC(=O)N2CCCc3ccccc32)c1 | 1.84 | 
CC(C)NC(=O)C(=O)NCCCOC(C)C | -0.626 | 
COc1ccccc1N1CCN(C(=O)c2ccc(Cl)c(S(=O)(=O)N3CCCC3)c2)CC1 |  | 18.4 µM (active)
CN(C(=O)COC(=O)c1nc(Cl)ccc1Cl)C1CCS(=O)(=O)C1 (configuration not stated) | 8.66 | 
CC(C)CNC(=S)NNC(=O)c1ccccc1OC(F)F | -12.1 | 
CCOc1cc(/C=N/NC(=O)c2ccc(CSc3nncn3C)cc2)ccc1OCC(=O)N1CCOCC1 | 13.3 | 
COC(=O)CNC(=O)c1ccc(OC2CCN(C(=O)C3CC3)CC2)cc1 | 11.2 | 
CC(C)(C)n1nc2c(c1NC(=O)c1cc3ccccc3o1)CSC2 | -14.3 | 
Cn1cc[n+](C)c1COc1ccc(C=O)cc1 | 2.67 | 
COC(=O)c1sc(-c2ccc(C(C)(C)C)cc2)cc1NC(=O)/C=C/C(=O)O |  | 4.61 µM (active)
OCCC1CN(Cc2cccc(O)c2)CCN1CCc1ccccc1 (configuration not stated) | -27 | 
CC(C)NC(=O)CCCn1c(=S)[nH]c2cc3c(cc2c1=O)OCO3 | -20.5 | 
